Assay results: the supplement of paper PMC4466140

Target: AgAbp1
Assay: SPOT peptide array binding signal intensity (averaged, normalized) (arbitrary units (background-subtracted, floor 0; scale differs between SH3 domains)); higher = stronger binding of the SH3 domain to the peptide
In short: (§1)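 Cellulose membranes carried synthetic 15-mer peptides with cysteines swapped for serines. These were incubated overnight at 4°C with 10 μg/ml of GST-fused SH3 domains from four yeast species in TBS-based blocking buffer. Binding signal, detected with anti-GST antibody and quantified in Genespotter, is the normalized, background-subtracted spot intensity averaged over replicates, in arbitrary units specific to each domain.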

Binder | SPOT peptide array binding signal intensity
ISRRRLPVIMHRLKM | 138
SSTPTTPERPKRKSG | 128

Target: AgBbc1
Assay: as above
In short: as §1

Binder | SPOT peptide array binding signal intensity
ISRRRLPVIMHRLKM | 16.2
SSTPTTPERPKRKSG | 2110

Target: AgBem1-D1
Assay: as above
In short: as §1

Binder | SPOT peptide array binding signal intensity
ISRRRLPVIMHRLKM | 66
SSTPTTPERPKRKSG | ≤ 0

Target: AgBzz1-D1
Assay: as above
In short: as §1

Binder | SPOT peptide array binding signal intensity
ISRRRLPVIMHRLKM | 49.5
SSTPTTPERPKRKSG | 36.5

Target: AgBzz1-D2
Assay: as above
In short: as §1

Binder | SPOT peptide array binding signal intensity
ISRRRLPVIMHRLKM | 14
SSTPTTPERPKRKSG | 21

Target: AgCyk3
Assay: as above
In short: as §1

Binder | SPOT peptide array binding signal intensity
ISRRRLPVIMHRLKM | 1
SSTPTTPERPKRKSG | 2

Target: AgFus1
Assay: as above
In short: as §1

Binder | SPOT peptide array binding signal intensity
ISRRRLPVIMHRLKM | 423
SSTPTTPERPKRKSG | ≤ 0

Target: AgHof1
Assay: as above
In short: as §1

Binder | SPOT peptide array binding signal intensity
ISRRRLPVIMHRLKM | 6.5
SSTPTTPERPKRKSG | ≤ 0

Target: AgHse1
Assay: as above
In short: as §1

Binder | SPOT peptide array binding signal intensity
ISRRRLPVIMHRLKM | 1310
SSTPTTPERPKRKSG | ≤ 0

Target: AgLsb1
Assay: as above
In short: as §1

Binder | SPOT peptide array binding signal intensity
ISRRRLPVIMHRLKM | 2.75
SSTPTTPERPKRKSG | 1

Target: AgLsb4
Assay: as above
In short: as §1

Binder | SPOT peptide array binding signal intensity
ISRRRLPVIMHRLKM | 40
SSTPTTPERPKRKSG | 602

Target: AgMyo5
Assay: as above
In short: as §1

Binder | SPOT peptide array binding signal intensity
ISRRRLPVIMHRLKM | 0.25
SSTPTTPERPKRKSG | ≤ 0

Target: AgNbp2
Assay: as above
In short: as §1

Binder | SPOT peptide array binding signal intensity
ISRRRLPVIMHRLKM | 303
SSTPTTPERPKRKSG | ≤ 0

Target: AgRvs167
Assay: as above
In short: as §1

Binder | SPOT peptide array binding signal intensity
ISRRRLPVIMHRLKM | 16.5
SSTPTTPERPKRKSG | 18.3

Target: AgSho1
Assay: as above
In short: as §1

Binder | SPOT peptide array binding signal intensity
ISRRRLPVIMHRLKM | 240
SSTPTTPERPKRKSG | ≤ 0

Target: AgSla1-D1-D2
Assay: as above
In short: as §1

Binder | SPOT peptide array binding signal intensity
ISRRRLPVIMHRLKM | 158
SSTPTTPERPKRKSG | ≤ 0

Target: AgSla1-D3
Assay: as above
In short: as §1

Binder | SPOT peptide array binding signal intensity
ISRRRLPVIMHRLKM | 9.5
SSTPTTPERPKRKSG | 1.25

Target: CaAbp1-D1
Assay: as above
In short: as §1

Binder | SPOT peptide array binding signal intensity
ISRRRLPVIMHRLKM | 617
SSTPTTPERPKRKSG | 514

Target: CaAbp1-D2
Assay: as above
In short: as §1

Binder | SPOT peptide array binding signal intensity
ISRRRLPVIMHRLKM | 645
SSTPTTPERPKRKSG | 1000

Target: CaBbc1
Assay: as above
In short: as §1

Binder | SPOT peptide array binding signal intensity
ISRRRLPVIMHRLKM | 142
SSTPTTPERPKRKSG | 2820

Target: CaBem1-D1
Assay: as above
In short: as §1

Binder | SPOT peptide array binding signal intensity
ISRRRLPVIMHRLKM | 102
SSTPTTPERPKRKSG | 8

Target: CaBzz1-D1
Assay: as above
In short: as §1

Binder | SPOT peptide array binding signal intensity
ISRRRLPVIMHRLKM | 49
SSTPTTPERPKRKSG | 63.5

Target: CaBzz1-D2
Assay: as above
In short: as §1

Binder | SPOT peptide array binding signal intensity
ISRRRLPVIMHRLKM | 42.5
SSTPTTPERPKRKSG | 36.2

Target: CaCyk3
Assay: as above
In short: as §1

Binder | SPOT peptide array binding signal intensity
ISRRRLPVIMHRLKM | 36
SSTPTTPERPKRKSG | 166

Target: CaFus1
Assay: as above
In short: as §1

Binder | SPOT peptide array binding signal intensity
ISRRRLPVIMHRLKM | 542
SSTPTTPERPKRKSG | 48.5

Target: CaHof1
Assay: as above
In short: as §1

Binder | SPOT peptide array binding signal intensity
ISRRRLPVIMHRLKM | 1
SSTPTTPERPKRKSG | 0.5

Target: CaHse1
Assay: as above
In short: as §1

Binder | SPOT peptide array binding signal intensity
ISRRRLPVIMHRLKM | 61
SSTPTTPERPKRKSG | ≤ 0

Target: CaLsb1
Assay: as above
In short: as §1

Binder | SPOT peptide array binding signal intensity
ISRRRLPVIMHRLKM | ≤ 0
SSTPTTPERPKRKSG | ≤ 0

Target: CaLsb4
Assay: as above
In short: as §1

Binder | SPOT peptide array binding signal intensity
ISRRRLPVIMHRLKM | 177
SSTPTTPERPKRKSG | 7900

Target: CaMyo5
Assay: as above
In short: as §1

Binder | SPOT peptide array binding signal intensity
ISRRRLPVIMHRLKM | 0.5
SSTPTTPERPKRKSG | 0.25

Target: CaNbp2
Assay: as above
In short: as §1

Binder | SPOT peptide array binding signal intensity
ISRRRLPVIMHRLKM | 812
SSTPTTPERPKRKSG | 28.5

Target: CaRvs167
Assay: as above
In short: as §1

Binder | SPOT peptide array binding signal intensity
ISRRRLPVIMHRLKM | 42.3
SSTPTTPERPKRKSG | 110

Target: CaRvs167-3
Assay: as above
In short: as §1

Binder | SPOT peptide array binding signal intensity
ISRRRLPVIMHRLKM | 153
SSTPTTPERPKRKSG | ≤ 0

Target: CaSho1
Assay: as above
In short: as §1

Binder | SPOT peptide array binding signal intensity
ISRRRLPVIMHRLKM | 738
SSTPTTPERPKRKSG | 9.5

Target: CaSla1-D1-D2
Assay: as above
In short: as §1

Binder | SPOT peptide array binding signal intensity
ISRRRLPVIMHRLKM | 386
SSTPTTPERPKRKSG | 480

Target: CaSla1-D3
Assay: as above
In short: as §1

Binder | SPOT peptide array binding signal intensity
ISRRRLPVIMHRLKM | 99.8
SSTPTTPERPKRKSG | ≤ 0

Target: ScAbp1
Assay: as above
In short: as §1

Binder | SPOT peptide array binding signal intensity
ISRRRLPVIMHRLKM | 150
SSTPTTPERPKRKSG | 66

Target: ScBbc1
Assay: as above
In short: as §1

Binder | SPOT peptide array binding signal intensity
ISRRRLPVIMHRLKM | 10.5
SSTPTTPERPKRKSG | 2030

Target: ScBem1-D1
Assay: as above
In short: as §1

Binder | SPOT peptide array binding signal intensity
ISRRRLPVIMHRLKM | 23
SSTPTTPERPKRKSG | 3

Target: ScBzz1-D1
Assay: as above
In short: as §1

Binder | SPOT peptide array binding signal intensity
ISRRRLPVIMHRLKM | 8.5
SSTPTTPERPKRKSG | 15

Target: ScBzz1-D2
Assay: as above
In short: as §1

Binder | SPOT peptide array binding signal intensity
ISRRRLPVIMHRLKM | 9
SSTPTTPERPKRKSG | 7.5

Target: ScCyk3
Assay: as above
In short: as §1

Binder | SPOT peptide array binding signal intensity
ISRRRLPVIMHRLKM | 49
SSTPTTPERPKRKSG | ≤ 0

Target: ScFus1
Assay: as above
In short: as §1

Binder | SPOT peptide array binding signal intensity
ISRRRLPVIMHRLKM | 516
SSTPTTPERPKRKSG | ≤ 0

Target: ScHof1
Assay: as above
In short: as §1

Binder | SPOT peptide array binding signal intensity
ISRRRLPVIMHRLKM | 1
SSTPTTPERPKRKSG | ≤ 0

Target: ScHse1
Assay: as above
In short: as §1

Binder | SPOT peptide array binding signal intensity
ISRRRLPVIMHRLKM | 1390
SSTPTTPERPKRKSG | 33.5

Target: ScLsb1
Assay: as above
In short: as §1

Binder | SPOT peptide array binding signal intensity
ISRRRLPVIMHRLKM | 32.5
SSTPTTPERPKRKSG | 260

Target: ScLsb2
Assay: as above
In short: as §1

Binder | SPOT peptide array binding signal intensity
ISRRRLPVIMHRLKM | 2
SSTPTTPERPKRKSG | 1

Target: ScLsb3
Assay: as above
In short: as §1

Binder | SPOT peptide array binding signal intensity
ISRRRLPVIMHRLKM | 1300
SSTPTTPERPKRKSG | 5780

Target: ScLsb4
Assay: as above
In short: as §1

Binder | SPOT peptide array binding signal intensity
ISRRRLPVIMHRLKM | 42
SSTPTTPERPKRKSG | 836

Target: ScMyo3
Assay: as above
In short: as §1

Binder | SPOT peptide array binding signal intensity
ISRRRLPVIMHRLKM | ≤ 0
SSTPTTPERPKRKSG | ≤ 0

Target: ScMyo5
Assay: as above
In short: as §1

Binder | SPOT peptide array binding signal intensity
ISRRRLPVIMHRLKM | ≤ 0
SSTPTTPERPKRKSG | ≤ 0

Target: ScNbp2
Assay: as above
In short: as §1

Binder | SPOT peptide array binding signal intensity
ISRRRLPVIMHRLKM | 485
SSTPTTPERPKRKSG | ≤ 0

Target: ScPex13
Assay: as above
In short: as §1

Binder | SPOT peptide array binding signal intensity
ISRRRLPVIMHRLKM | 18
SSTPTTPERPKRKSG | 78.2

Target: ScRvs167
Assay: as above
In short: as §1

Binder | SPOT peptide array binding signal intensity
ISRRRLPVIMHRLKM | 216
SSTPTTPERPKRKSG | 902

Target: ScSho1
Assay: as above
In short: as §1

Binder | SPOT peptide array binding signal intensity
ISRRRLPVIMHRLKM | 1520
SSTPTTPERPKRKSG | ≤ 0

Target: ScSla1-D1-D2
Assay: as above
In short: as §1

Binder | SPOT peptide array binding signal intensity
ISRRRLPVIMHRLKM | 222
SSTPTTPERPKRKSG | 290

Target: ScSla1-D3
Assay: as above
In short: as §1

Binder | SPOT peptide array binding signal intensity
ISRRRLPVIMHRLKM | 70.5
SSTPTTPERPKRKSG | 15

Target: SpAbp1-D1
Assay: as above
In short: as §1

Binder | SPOT peptide array binding signal intensity
ISRRRLPVIMHRLKM | 714
SSTPTTPERPKRKSG | 85

Target: SpBbc1
Assay: as above
In short: as §1

Binder | SPOT peptide array binding signal intensity
ISRRRLPVIMHRLKM | 0.5
SSTPTTPERPKRKSG | 22.2

Target: SpBzz1-D1
Assay: as above
In short: as §1

Binder | SPOT peptide array binding signal intensity
ISRRRLPVIMHRLKM | 124
SSTPTTPERPKRKSG | 64

Target: SpBzz1-D2
Assay: as above
In short: as §1

Binder | SPOT peptide array binding signal intensity
ISRRRLPVIMHRLKM | 0.5

Target: SpCyk3
Assay: as above
In short: as §1

Binder | SPOT peptide array binding signal intensity
ISRRRLPVIMHRLKM | 16

Target: SpHof1
Assay: as above
In short: as §1

Binder | SPOT peptide array binding signal intensity
ISRRRLPVIMHRLKM | 285

Target: SpHof1-2
Assay: as above
In short: as §1

Binder | SPOT peptide array binding signal intensity
ISRRRLPVIMHRLKM | 101

Target: SpHof1-3
Assay: as above
In short: as §1

Binder | SPOT peptide array binding signal intensity
ISRRRLPVIMHRLKM | 618

Target: SpHse1
Assay: as above
In short: as §1

Binder | SPOT peptide array binding signal intensity
ISRRRLPVIMHRLKM | 690

Target: SpLsb1
Assay: as above
In short: as §1

Binder | SPOT peptide array binding signal intensity
ISRRRLPVIMHRLKM | 1.5

Target: SpLsb4
Assay: as above
In short: as §1

Binder | SPOT peptide array binding signal intensity
ISRRRLPVIMHRLKM | 484

Target: SpMyo1
Assay: as above
In short: as §1

Binder | SPOT peptide array binding signal intensity
ISRRRLPVIMHRLKM | 2.5

Target: SpNbp2
Assay: as above
In short: as §1

Binder | SPOT peptide array binding signal intensity
ISRRRLPVIMHRLKM | 437

Target: SpPex13
Assay: as above
In short: as §1

Binder | SPOT peptide array binding signal intensity
ISRRRLPVIMHRLKM | 22

Target: SpRvs167
Assay: as above
In short: as §1

Binder | SPOT peptide array binding signal intensity
ISRRRLPVIMHRLKM | 159

Target: SpSla1-D1-D2
Assay: as above
In short: as §1

Binder | SPOT peptide array binding signal intensity
ISRRRLPVIMHRLKM | 14

Target: SpSla1-D3
Assay: as above
In short: as §1

Binder | SPOT peptide array binding signal intensity
ISRRRLPVIMHRLKM | 18.5
